# The list is not random: actives were taken first. Their share in the collection is about 2.3%.
# M1 PAM parental = nonselective activator or artifact in parental CHO-K1 calcium assay; ATP EC20, Fluo-8 calcium fluorescence; 0% at ATP EC20, 100% at ATP max; activation, % at 3 µM; hit rate 0.02% among 360,000;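 active = activation above the run cutoff, the mean activation of all test compounds plus 3 SD, cut at about 40% in these data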;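 note: peak over basal fluorescence ratio in a 140 s read after ATP addition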
# CHRM1 agonist = activates human CHRM1 receptor; hit rate 0.33% among 360,000; activation, % at 3 µM; AID 588814; P11229; CHO-K1 hM1, Fluo-8 calcium fluorescence, agonist mode; 0% DMSO, 100% acetylcholine EC100;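 active = activation above the run's mean compound activation plus 3 SD, cut at about 16% in these data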;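 note: peak over basal fluorescence ratio within a 140 s kinetic read after compound addition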
# Target sequence (P11229 whole entry, looked up): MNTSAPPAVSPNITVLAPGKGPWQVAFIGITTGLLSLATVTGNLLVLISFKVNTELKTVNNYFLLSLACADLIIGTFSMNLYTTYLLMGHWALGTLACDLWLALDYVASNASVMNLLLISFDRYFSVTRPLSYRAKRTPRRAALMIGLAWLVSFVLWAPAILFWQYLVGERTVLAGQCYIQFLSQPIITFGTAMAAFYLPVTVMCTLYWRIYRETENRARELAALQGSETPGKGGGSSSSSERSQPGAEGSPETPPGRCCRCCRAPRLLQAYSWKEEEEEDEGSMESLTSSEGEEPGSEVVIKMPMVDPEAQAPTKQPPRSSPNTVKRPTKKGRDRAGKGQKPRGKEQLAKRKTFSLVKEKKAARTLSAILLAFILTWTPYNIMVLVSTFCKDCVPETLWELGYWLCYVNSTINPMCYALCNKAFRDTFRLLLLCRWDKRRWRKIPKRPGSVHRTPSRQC
# CHO-K1 Ca antag = counter-screen for M1 antagonists: effect in parental CHO-K1 cells | ATP-induced calcium, Fluo-8 fluorescence | inhibition, % at 3 µM | hit rate 0.6% among 360,000;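 active = inhibition above a per-plate cutoff, the plate's mean sample inhibition plus 3 SD, cut at about 24% in these data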;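 note: 0% = DMSO plus EC80 ATP and 100% = DMSO alone without ATP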
# M1 ag parental = nonselective activator or artifact in parental CHO-K1 cells. Fluo-8 calcium fluorescence; scaled to maximal ATP response, vehicle zero. hit rate 0.48% among 360,000. activation, % at 3 µM. AID 602248; in the data active = activation above about 15%;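 note: untransfected CHO-K1 host cells lacking M1 receptor as counterscreen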
# CHRM1 antagonist = human CHRM1 antagonism; CHO-K1 hM1, Fluo-8 calcium fluorescence, ACh EC80 antagonist; hit rate 1.3% among 360,000; P11229; inhibition, % at 3 µM;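 active = percent inhibition above its own plate's cutoff, namely the mean of that plate's compound wells plus 3 SD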;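 note: peak over basal fluorescence ratio during 140 s after agonist addition; 0% = ACh EC80 plus DMSO and 100% = DMSO alone without agonist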
# CHRM1 PAM = human CHRM1 positive allosteric modulation; P11229; CHO-K1 hM1, Fluo-8 calcium fluorescence, ACh EC20; 0% = ACh EC20, 100% = maximal ACh; activation, % at 3 µM; hit rate 0.088% among 360,000; AID 588819; in the data active = activation above about 19%, passing the limit was not always enough
# * hit, by the source's call; . = no result given.
SMILES,M1 PAM parental,CHRM1 agonist,CHO-K1 Ca antag,M1 ag parental,CHRM1 antagonist,CHRM1 PAM
O=c1c2ccccc2nc(/C=C/c2ccc3c(c2)OCO3)n1-c1cccc(O)c1,-14,-2,26*,0,15,-8
CCN(CC)C(=O)c1ccc(NC(=O)c2cccc(S(=O)(=O)N3CCN(Cc4ccccc4)CC3)c2)cc1,-19,0,29*,9,20,-10
NC(=O)c1ccc(N)nc1,-8,-2,4,0,-28,4
c1ccc(Nc2ccc3ccccc3c2)cc1,4,-5,0,0,12,-10
COC(=O)C1=C(c2ccc(F)cc2F)C[C@@H]2CC[C@H]1N2C(=O)NC(C)C,9,-9,3,0,-4,-1
Cc1ccccc1N1C(=O)NC(=O)/C(=C/c2ccc(N3CCOCC3)o2)C1=O,-20,3,7,3,-16,13
COC(=O)C1=C(c2ccc(F)cc2OCc2ccccc2)C[C@@H]2CC[C@H]1N2C(=O)NCc1ccccc1C(F)(F)F,-9,-9,-7,0,32*,-24
O=C(c1ccc(Cl)cc1)C1CCCN(C2CCSCC2)C1 (stereo unspecified),27,-12,-17,2,61*,-31
CCCCOc1ccc(CN2CCN(CCO)CC2)cc1,1,-8,-1,0,33*,-19
CCCCOC(=O)c1ccccc1C(=O)OCCCC,13,-4,-7,0,9,-3
CCN(CC)c1ccc(CNCCc2ccc(F)cc2)cc1,-3,-4,6,3,30*,-20
COC(=O)C1=C(c2ccc(OC)c(OC)c2)C[C@@H]2CC[C@H]1N2C(=O)N1CCOCC1,-12,0,-1,0,-3,5
CN1/C(=C\C=C2C(=O)NC(=S)NC2=O)C(C)(C)c2ccccc21,-9,63*,22,54*,27*,-26
CN1C2CCC1CC(OC(c1ccccc1)c1ccccc1N)C2 (stereo unspecified),11,-6,-10,1,99*,-26
Cc1ccc(-n2cc(CNC(C)Cc3cnccn3)c(-c3cccc(C)c3)n2)cc1 (stereo unspecified),15,-6,-15,2,-7,4
CCC(CO)(C(=O)OC1CC2CCC(C1)N2C)c1ccccc1 (stereo unspecified),20,-10,-9,0,101*,-28
CN1CC(C(=O)c2ccc(Cl)cc2)C(c2ccc(Cl)cc2Cl)C1 (stereo unspecified),13,-6,-7,2,8,-10
CC1CCN(C(=O)C(C)Cl)CC1 (stereo unspecified),11,-5,9,16*,0,0
FC(F)=C(F)CCSc1ncn[nH]1,14,-7,0,0,1,9
CCN1CCN(CC(c2ccccc2)c2ccccc2)CC1,2,-9,-3,1,100*,-30
COc1ccccc1Sc1ccccc1CC(C)N (stereo unspecified),13,-6,-2,2,-2,1
Cc1ccc(C(=O)C2CN3CCC2CC3)cc1 (stereo unspecified),16,1,-9,0,28*,-7
COC(=O)C1=C(c2ccc(F)cc2OCc2ccccc2)C[C@@H]2CC[C@H]1N2C(=O)N1CCCCC1,9,-11,-7,-1,-1,-6
N#CC(C#N)=Cc1ccc(N2CCOCC2)cc1,15,-2,-11,2,-6,1
COc1ccc(-c2ccc3c(c2)CN(C(=O)C(C)(C)C)Cc2cnnn2-3)cc1,3,-8,20,3,3,1
SMILES,M1 PAM parental,CHRM1 agonist,CHO-K1 Ca antag,M1 ag parental,CHRM1 antagonist,CHRM1 PAM
COc1nc2ccccc2nc1N1CC1,2,-2,7,0,-5,0
Cc1[nH]c2ccccc2c1CCN,-8,-1,29*,0,18,-4
Cc1ccc(C[n+]2c(-c3ccc(C)cc3)cc(-c3ccc(C)cc3)cc2-c2ccc(C)cc2)cc1,4,2,17,14,33*,-13
CC1CN1P1(=O)OCC(C)([N+](=O)[O-])CO1 (stereo unspecified),-23,9,14,0,7,15
Cc1cc(Br)c(NC(=O)CN2CC=C(c3ccccc3)CC2)c(Br)c1,27,-15,-10,3,3,-26
O=C1NCN(c2ccccc2)C12CCNCC2,17,-10,-20,1,-11,7
O=NN(CCF)C(=O)NC1CCC(=O)NC1=O (stereo unspecified),0,.,-13,1,.,.
COc1ccc(CN2CC=C(c3ccc(F)cc3)CC2)cc1Br,23,-7,-14,1,46*,-26
COC(=O)C1=C(c2ccc(Cl)c(C(F)(F)F)c2)C[C@@H]2CC[C@H]1N2C(=O)NCCOc1ccccc1,23,-7,-23,1,-14,4
Oc1cccc(/C=N/NP(=S)(c2ccccc2)c2ccccc2)c1,-8,-3,25*,0,0,2
Cc1nc2ccccc2c(=O)n1-c1cc([N+](=O)[O-])cc([N+](=O)[O-])c1,-2,0,-8,2,-11,3
